Measured values taken from the supplement of paper PMC12494721.
Counter-ions that a name gives are not always drawn.

How the values were obtained:
Conditions in all cases: incubation time: 27 h, anaerobic, 37 °C;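 for the amine columns active = adjusted P below 0.05 in both replicates with a change the same way and a mean fold change under 0.8 or over 1.25; inactive = the rest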
[1] = tested on: Clostridium sporogenes DSM 1664; experiment: growth (OD595) fold change vs plate DMSO controls (fold change (ratio)); higher = more growth
Procedure, shortened: (§1)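 To obtain OD, 595 nm absorbance readings were blank-subtracted, corrected for compound background using 20 µM compound solutions in water, and multiplied by a calibration factor of 5. They came from 96-well mGAM cultures grown anaerobically for 27 h at 37 °C and shaken before reading. Growth is the fold change relative to the median of plate DMSO controls. Two biological replicates were averaged, and fold changes above 1.5 were set to NA.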

[2] = tested on: Escherichia coli IAI1; experiment: as above
Procedure, shortened: as §1

[3] = tested on: Klebsiella aerogenes DSM 30053; experiment: as above
Procedure, shortened: as §1

[4] = tested on: Ruminococcus gnavus DSM 108212; experiment: as above
Procedure, shortened: as §1

[5] = tested on: Klebsiella aerogenes DSM 30053; experiment: fold change of Histamine concentration vs plate DMSO controls (fold change (ratio)); higher = more amine produced, active = hit call of the paper (significant change in both replicates, either direction)
Procedure, shortened: (§2)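 Anaerobic mGAM cultures of four gut bacterial strains were grown at 37 °C for 27 h in 80 µL wells, starting at OD 0.1 before 1:1 dilution. Compounds were at 20 µM final (sweeteners 50 µM). Whole cultures were extracted with cold acetonitrile/methanol containing 0.1% formic acid and centrifuged. Amines were quantified by LC–triple-quadrupole MS (dynamic MRM) against external calibration curves and drift-corrected within batch. Each value is the fold change versus plate DMSO controls, averaged over 2 biological replicates.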

[6] = tested on: Clostridium sporogenes DSM 1664; experiment: fold change of Tryptamine concentration vs plate DMSO controls (fold change (ratio)); higher = more amine produced, active = hit call of the paper (significant change in both replicates, either direction)
Procedure, shortened: as §2

[7] = tested on: Ruminococcus gnavus DSM 108212; experiment: as above
Procedure, shortened: as §2

[8] = tested on: Escherichia coli IAI1; experiment: fold change of Putrescine concentration vs plate DMSO controls (fold change (ratio)); higher = more amine produced, active = hit call of the paper (significant change in both replicates, either direction)
Procedure, shortened: as §2

[9] = tested on: Klebsiella aerogenes DSM 30053; experiment: as above
Procedure, shortened: as §2

[10] = tested on: Escherichia coli IAI1; experiment: fold change of Cadaverine concentration vs plate DMSO controls (fold change (ratio)); higher = more amine produced, active = hit call of the paper (significant change in both replicates, either direction)
Procedure, shortened: as §2

[11] = tested on: Klebsiella aerogenes DSM 30053; experiment: as above
Procedure, shortened: as §2

[12] = tested on: Ruminococcus gnavus DSM 108212; experiment: fold change of 2-Phenylethylamine concentration vs plate DMSO controls (fold change (ratio)); higher = more amine produced, active = hit call of the paper (significant change in both replicates, either direction)
Procedure, shortened: as §2

| Structure (SMILES) | growth [1] | growth [2] | growth [3] | growth [4] | fold change of Histamine concentration [5] | fold change of Tryptamine concentration [6] | fold change of Tryptamine concentration [7] | fold change of Putrescine concentration [8] | fold change of Putrescine concentration [9] | fold change of Cadaverine concentration [10] | fold change of Cadaverine concentration [11] | fold change of 2-Phenylethylamine concentration [12] |
| --- | --- | --- | --- | --- | --- | --- | --- | --- | --- | --- | --- | --- |
| Nc1ccc(S(=O)(=O)Nc2cnc3ccccc3n2)cc1 [Sulfaquinoxaline sodium salt] (20 µM) | 1.03 | 1.01 | 0.991 | 0.994 | 1.04 (inactive) | 0.987 (inactive) | 0.985 (inactive) | 0.911 (inactive) | 1.02 (inactive) | 1.01 (inactive) | 0.991 (inactive) | 0.981 (inactive) |
| CN1CCN(C(c2ccccc2)c2ccc(Cl)cc2)CC1 (stereo not drawn) [Chlorcyclizine hydrochloride] (20 µM) | 1.15 | 1.16 | 0.997 | 0.999 | 1.09 (inactive) | 0.979 (inactive) | 0.89 (inactive) | 1.14 (inactive) | 1 (inactive) | 0.889 (inactive) | 0.981 (inactive) | 0.919 (inactive) |
| Cc1ncc(CO)c(CO)c1O [Pyridoxine hydrochloride] (20 µM) | 1.06 | 0.974 | 1.06 | 1.01 | 0.916 (inactive) | 1.05 (inactive) | 1.02 (inactive) | 0.925 (inactive) | 0.989 (inactive) | 1.06 (inactive) | 1.02 (inactive) | 1.01 (inactive) |
| Cc1cccc(C)c1NC(=O)CC12CCCN1CCC2 [Pilsicainide Hydrochloride] (20 µM) | 0.937 | 1.04 | 1.01 | 1.04 | 0.986 (inactive) | 0.995 (inactive) | 1.05 (inactive) | 1.05 (inactive) | 0.984 (inactive) | 1.03 (inactive) | 0.98 (inactive) | 1.06 (inactive) |
| Cc1nc2n(c(=O)c1CCN1CCC(c3noc4cc(F)ccc34)CC1)CCCC2 [Risperidone] (20 µM) | 1 | 1 | 1 | 1.02 | 1.04 (inactive) | 0.962 (inactive) | 0.931 (inactive) | 1.33 (inactive) | 1.05 (inactive) | 0.952 (inactive) | 1.01 (inactive) | 0.878 (inactive) |
| C#C[C@]1(O)CC[C@H]2[C@@H]3[C@H](C)CC4=C(CCC(=O)C4)[C@H]3CC[C@@]21C [Tibolone] (20 µM) | 1.01 | 0.989 | 1.04 | 0.931 | 1.03 (inactive) | 1.05 (inactive) | 1.04 (inactive) | 1.03 (inactive) | 1.02 (inactive) | 0.994 (inactive) | 1.01 (inactive) | 1.02 (inactive) |
| CC(COc1ccccc1)NN (stereo not drawn) [Phenoxypropazine dihydrochloride] (20 µM) | 1.06 | 0.99 | 0.988 | 0.995 | 1.05 (inactive) | 0.619 (active) | 1 (inactive) | 1.01 (inactive) | 1.01 (inactive) | 0.965 (inactive) | 1.02 (inactive) | 1.01 (inactive) |
| CN(C)CCc1c[nH]c2ccc(C[C@H]3COC(=O)N3)cc12 [Zolmitriptan] (20 µM) | 1.04 | 1.06 | 1.01 | 0.975 | 1.01 (inactive) | 1.04 (inactive) | 1.04 (inactive) | 1.01 (inactive) | 1.01 (inactive) | 1.01 (inactive) | 0.993 (inactive) | 1.06 (inactive) |
| N#Cc1ccc(C(c2ccc(C#N)cc2)n2cncn2)cc1 [Letrozole] (20 µM) | 1.05 | 1.02 | 0.996 | 1.12 | 1.07 (inactive) | 0.988 (inactive) | 1.01 (inactive) | 1.03 (inactive) | 1.01 (inactive) | 0.964 (inactive) | 0.992 (inactive) | 1.02 (inactive) |
| O=C(NCC1CCCCN1)c1cc(OCC(F)(F)F)ccc1OCC(F)(F)F (stereo not drawn) [Flecainide acetate] (20 µM) | 0.94 | 0.991 | 1.01 | 0.997 | 1 (inactive) | 0.99 (inactive) | 1.03 (inactive) | 0.98 (inactive) | 0.976 (inactive) | 0.987 (inactive) | 0.989 (inactive) | 1.06 (inactive) |
| CCOC(=O)c1ccc(C#Cc2ccc3c(c2)C(C)(C)CCS3)nc1 [Tazarotene] (20 µM) | 1.02 | 0.951 | 0.961 | 0.972 | 1.02 (inactive) | 1.17 (inactive) | 1.22 (inactive) | 0.958 (inactive) | 0.977 (inactive) | 0.942 (inactive) | 1.04 (inactive) | 1.22 (inactive) |
| Nc1ncnc2c1ncn2[C@@H]1O[C@H](COP(=O)(O)O)[C@@H](O)[C@H]1O [5'-Adenylic acid] (50 µM) | 0.902 | 0.983 | 1.04 | 1.03 | 0.938 (inactive) | 0.951 (inactive) | 1.01 (inactive) | 1.01 (inactive) | 1.03 (inactive) | 0.905 (inactive) | 1 (inactive) | 0.989 (inactive) |
| COc1ccccc1OCC(O)COC(N)=O (stereo not drawn) [Methocarbamol] (20 µM) | 1.03 | 1 | 1.03 | 1.12 | 1.06 (inactive) | 1.02 (inactive) | 0.963 (inactive) | 0.998 (inactive) | 1.01 (inactive) | 0.986 (inactive) | 0.987 (inactive) | 0.95 (inactive) |
| O=C1CC[C@@H](C(=O)N2CSC[C@H]2C(=O)O)N1 [Pidotimod] (20 µM) | 1.31 | 0.987 | 1.02 | 1.09 | 0.983 (inactive) | 0.982 (inactive) | 1.02 (inactive) | 0.979 (inactive) | 0.992 (inactive) | 1.01 (inactive) | 0.999 (inactive) | 1.04 (inactive) |
| CNCC[C@@H](Oc1cccc2ccccc12)c1cccs1 [(R)-Duloxetine hydrochloride] (20 µM) | 1.03 | 1.07 | 0.994 | 0.9 | 1.01 (inactive) | 0.986 (inactive) | 0.979 (inactive) | 1.04 (inactive) | 0.994 (inactive) | 0.952 (inactive) | 0.986 (inactive) | 1.02 (inactive) |
| Clc1ccc2nsnc2c1NC1=NCCN1 [Tizanidine hydrochloride] (20 µM) | 0.00885 | 1.01 | 1.15 | 0.103 | 0.919 (inactive) | 0.0144 (active) | 0.0877 (active) | 0.984 (inactive) | 0.995 (inactive) | 0.983 (inactive) | 1.02 (inactive) | 0.0862 (active) |
| CCCCCCCC/C=C\CCCCCCCCCCCC(=O)O [Erucic acid] (20 µM) | 0.975 | 1 | 1.04 | 1.06 | 1.02 (inactive) | 1.1 (inactive) | 0.851 (inactive) | 0.981 (inactive) | 1.01 (inactive) | 1.06 (inactive) | 0.99 (inactive) | 0.86 (inactive) |
| COc1cccc2c1C(=O)c1c(O)c3c(c(O)c1C2=O)C[C@@](O)(C(C)=O)C[C@@H]3O[C@H]1C[C@H](N)[C@H](O)[C@H](C)O1 [Daunorubicin hydrochloride] (20 µM) | 0.967 | 0.972 | 0.997 | 1.13 | 1.01 (inactive) | 0.941 (inactive) | 0.986 (inactive) | 0.988 (inactive) | 1.02 (inactive) | 1.09 (inactive) | 1.04 (inactive) | 0.967 (inactive) |
| CN(C)CCN1C(=O)c2ccccc2N(C)c2ccccc21 [Dibenzepine hydrochloride] (20 µM) | 1.02 | 0.993 | 0.972 | 0.677 | 1.06 (inactive) | 0.993 (inactive) | 1.03 (inactive) | 1.01 (inactive) | 1.01 (inactive) | 1.02 (inactive) | 0.985 (inactive) | 1.06 (inactive) |
| COc1cc2c(cc1OC)CC(=O)N(CCCN(C)C[C@H]1Cc3cc(OC)c(OC)cc31)CC2 [Ivabradine hydrochloride] (20 µM) | 1.05 | 0.995 | 0.986 | 0.903 | 1.02 (inactive) | 1.01 (inactive) | 1.1 (inactive) | 0.924 (inactive) | 0.937 (inactive) | 0.895 (inactive) | 1.01 (inactive) | 1.1 (inactive) |
| CC(C)[C@H]1CC[C@H](C(=O)N[C@H](Cc2ccccc2)C(=O)O)CC1 [Nateglinide] (20 µM) | 1.11 | 1.22 | 1.02 | 0.903 | 1.01 (inactive) | 0.94 (inactive) | 1.02 (inactive) | 1.2 (inactive) | 1 (inactive) | 0.984 (inactive) | 1 (inactive) | 1.05 (inactive) |
| Nc1ccc(S(=O)(=O)Nc2ccc(Cl)nn2)cc1 [Sulfachloropyridazine] (20 µM) | 1.03 | 0.966 | 1.05 | 0.974 | 0.939 (inactive) | 1.01 (inactive) | 1.04 (inactive) | 0.964 (inactive) | 0.976 (inactive) | 0.962 (inactive) | 1.01 (inactive) | 1.14 (inactive) |
| C[C@]12C=CC(=O)C=C1CC[C@@H]1[C@@H]2C(=O)C[C@@]2(C)[C@H]1CC[C@]2(O)C(=O)CO [Prednisone] (20 µM) | 1.04 | 1.05 | 1.08 | 1.1 | 0.861 (inactive) | 1.04 (inactive) | 1.04 (inactive) | 1.07 (inactive) | 0.941 (inactive) | 1.08 (inactive) | 1.02 (inactive) | 1.02 (inactive) |
| CC(C)(C)C(=O)C(Oc1ccc(Cl)cc1)n1ccnc1 (stereo not drawn) [Climbazole] (20 µM) | 1.22 | 1.05 | 1.07 | 0.922 | 0.96 (inactive) | 1.04 (inactive) | 0.979 (inactive) | 1.04 (inactive) | 1.02 (inactive) | 0.968 (inactive) | 1.01 (inactive) | 1.03 (inactive) |
